Assay outcomes: PubChem, National Center for Advancing Translational Sciences (NCATS)
Hits are enriched below; roughly 12% of the tested compounds scored in any of these assays.
JMJD2A Tudor inh: blocks the human JMJD2A Tudor domain; O75164; 390,000 tested, 4.4% active; Potency, µM (highest dose often 114 µM), for the others: top-dose activity change, negative = inhibition, actives largely listed as inhibitors; AID 504339; AlphaScreen JMJD2A-Tudor / H3K4me3 peptide binding; also: potency is read from the fitted curve at half-maximal effect; % is scaled to controls: 0 for no effect and ±100 for the full control effect; nearly all actives have a fitted effect of over 50% in size
PLK1 PBD block: PLK1 (human) polo-box domain binding inhibition | P53350 | Plk1 PBD binding of FITC phosphopeptide, fluorescence polarization | Potency, µM, for the others: max response, negative = inhibition, hits mostly inhibitors | 360,000 tested, 2.8% active; also: potency is read from the fitted curve at half-maximal effect; series mostly up to about 57 µM; % is scaled to controls: 0 for no effect and ±100 for the full control effect; nearly all actives have a fitted effect of over 65% in size
G9a block: G9a (human) methyltransferase inhibition; G9a H3K9 monomethylation, AlphaScreen, 2 h; 350,000 tested, 8.8% active; Potency, µM (series often up to 102 µM), inactives show at the top dose activity, negative = inhibition, actives largely listed as inhibitors; Q96KQ7; AID 504332; also: potency is read from the fitted curve at half-maximal effect; % is scaled to controls: 0 for no effect and ±100 for the full control effect; nearly all actives have a fitted effect of over 75% in size
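G9a (20 nM) was preincubated 15 min with compound, then reacted 2 h at room temperature with 500 nM biotin-H3K9 peptide and 20 µM SAM. Monomethyl-H3K9 detected by AlphaScreen using anti-H3K9me1 antibody.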
HP1b binding inh: HP1-beta chromodomain-methylated histone interaction inhibition. AlphaScreen HP1-beta / biotin-H3K9me3 peptide binding. P83916. Potency, µM (highest dose often 114 µM), for the others: at the top dose activity change, negative = inhibition, actives largely listed as inhibitors. AID 540317. 390,000 tested, 0.56% active; also: potency is read from the fitted curve at half-maximal effect; nearly all actives have a fitted effect of over 70% in size
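Compound inhibition of the preformed complex between 50 nM HP1-beta and 50 nM biotinylated H3K9me3 peptide was read by AlphaScreen. Buffer was PBS pH 7.4 with 0.01% Tween-20. Incubations ran 30 min at room temperature, with 10 ug/mL donor/acceptor beads.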
BAZ2B inh: blocks human BAZ2B; Q9UIF8; AlphaScreen BAZ2B-H3K14Ac peptide displacement; Potency, µM (titrated, usually from 114 µM), without a hit: top-dose activity change, negative = inhibition, actives largely listed as inhibitors; 360,000 tested, 4.4% active; also: potency is read from the fitted curve at half-maximal effect; % is scaled to controls: 0 for no effect and ±100 for the full control effect; nearly all actives have a fitted effect of over 60% in size
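Complex of BAZ2B and biotin-H3K14Ac (50 nM apiece) forms over 30 min at RT, then faces library compounds up to 110 uM for another 30 min; AlphaScreen beads added, 20 min dark incubation, luminescence read.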
PI5P4K alpha inh: inhibitors of human PI5P4K alpha; P48426; PI5P4Kalpha enzyme, ADP-Glo luminescence, 60 min; hits give low values; max response, %; 330,000 tested, 1.2% active; AID 652105; active = max response of -50% or lower; inconclusive = between -30% and -50%; inactive = -30% or higher; also: value at the top dose of about 77 µM; % is scaled to controls: 0 for no effect and ±100 for the full control effect
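ADP-Glo luminescence end-point after a 60 min room-temperature kinase reaction. PI5P4Kalpha and substrate in HEPES pH 7.4 buffer with EGTA, 0.1% CHAPS and 5% DMSO; ATP at 5 microM final.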
Active calls of the source: *; ? = inconclusive; . = not tested or not shown; [ ] = another dose, or the depositor's remark. Unless noted, calls follow the shape of the dose curve; as a rule, active = well fitted curve in the direction sought with a large enough effect; inconclusive = small, poorly fitted or top-dose-only effect, or another doubt; inactive = no such curve, though single readings can be large; an effect the other way counts as inactive or inconclusive.

SMILES | JMJD2A Tudor inh | PLK1 PBD block | G9a block | HP1b binding inh | BAZ2B inh | PI5P4K alpha inh
CN(C)/C=C(\C#N)S(=O)(=O)c1ccccc1 | -16% | -21% | -6% | 30% | -25% | -2
COc1ccccc1C(=O)Nc1ncc2c(n1)CC(c1ccco1)CC2=O (stereo not drawn) | -30% | -4% | 50µM* | 8% | 50µM* | .
Cc1ccc2nc(Cc3ccc(N)cc3)oc2c1 | -22% | -16% | 0% | 32% | -1% | 1
COc1ccc(N2CCN(C(=O)c3ccc4c(c3)N(Cc3ccc(F)cc3)C(=O)c3ccccc3S4=O)CC2)cc1 (stereo not drawn) | ? | . | ? | 7% | -39% | .
COCc1ccc(C(=O)NCC2(N3CCCCC3)CCCCC2)cc1 | 13µM* | 30µM* | ? | 5% | 79µM* | -16
CCC1Sc2ccc(S(=O)(=O)N3CCN(c4ccccc4)CC3)cc2NC1=O (stereo not drawn) | 13µM* | 3.4µM* | 18µM* | -8% | -33% | ?
Cc1ccccc1OC(C)C(=O)Nc1ccc(S(=O)(=O)Nc2nccs2)cc1 (stereo not drawn) | -18% | -9% | 50µM* | 15% | -24% | 2
CCOc1ccc2c(c1)-c1c(ssc1=S)C(C)(C)N2 | 25µM* | -2% | 10µM* | ? | 10µM* | .
Nc1ccc(-c2ncc(-c3ccccc3)o2)cc1 | ? | 0% | ? | -15% | 28µM* | 21
CC(=O)N1[C@H](Cc2ccccc2)C=C[C@]1(C)C(=O)NCCc1c[nH]c2ccccc12 | -24% | -17% | ? | 6% | -32% | -4
COCCn1c(C)cc(O)c(C(c2ccc(OC)cc2)N2CCN(c3ccccc3)CC2)c1=O (stereo not drawn) | -26% | . | ? | 15%[57 µM] | 6% | .
Cc1ccc(-n2nc(C)c3c(C(F)(F)F)cc(-c4cccnc4)nc32)cc1Cl | 8% | . | 7%[59 µM] | 45% | 3% | .
CC(C)(CNc1ccc([N+](=O)[O-])cc1Cl)N1CCOCC1 | -20% | -13% | 7% | -23% | -2% | 2
Cc1ccc(C(=O)CSc2ccc(-c3ccncc3)nn2)cc1 | -4% | -1% | 40µM* | 12% | ? | -3
NC(=O)c1c(N)sc2c1CCC2 | -18% | ? | . | 1% | -13% | -28
CCCCCCCC(=O)OCCOC(=O)CCCCCCC | . | . | 21%[59 µM] | . | . | .
COc1ccccc1-n1cnnc1SCC(=O)Nc1cc(C(C)(C)C)nn1-c1ccccc1 | -28%[11.4 µM] | 3.4µM* | -19%[59 µM] | -8% | -1% | -21
COc1cc(CNc2ccc3[nH]c(=O)[nH]c3c2)ccc1OCc1ccccc1 | -30% | -2% | 32µM* | 5% | ? | 2
CCN(CC)c1ccc(C=C2SC(=S)NC2=O)cc1 | ? | 50% | . | ? | . | ?
CCOc1ccc2oc(C(=O)OCC(=O)NC3CCCC3)c(C)c2c1 | 8% | 1% | 16%[12.7 µM] | 25% | 3% | 1
Cc1ccc(-n2c(=O)c3c4c(sc3n(CC(=O)C(C)(C)C)c2=O)CCCCC4)cc1C | -28% | . | -15%[59 µM] | -1% | -15% | .
Cc1c(C(=O)Nc2c3c(nn2C(C)(C)C)CS(=O)(=O)C3)cccc1[N+](=O)[O-] | ? | 7.5µM* | -1% | 21% | -13% | -3
CCOC(=O)C1CCCCN1Cc1cccc(OCc2ccccc2)c1 (stereo not drawn) | 10µM* | 2% | . | ? | ? | 6
COCCNC(=O)c1ccc2c(c1)NC(=O)CS2 | -5% | -3% | -5%[59 µM] | 22% | -6% | .
Cc1ccc(S(=O)(=O)Nc2ccc(C(=O)NCCCn3ccnc3)cc2)cc1[N+](=O)[O-] | -7% | 0% | 2%[59 µM] | 47% | -31% | 0
SMILES | JMJD2A Tudor inh | PLK1 PBD block | G9a block | HP1b binding inh | BAZ2B inh | PI5P4K alpha inh
CN(C)c1ccnc(C(=O)O)c1 | 0.71µM* | 0% | 4.5µM* | 1% | 22µM* | -2
Nn1c(SCC(=O)NCCCc2ccccc2)nnc1-c1cccnc1 | 5% | -4% | 50µM* | 45% | -2% | -5
Cc1ccc2nc(NC(=O)c3ccco3)sc2c1 | 2% | -3% | -17% | 22% | 10% | 8
CC1(C)CC(Nc2ccc(Nc3ccccc3)cc2)CC(C)(C)N1 | 45µM* | -13% | ? | ? | 35µM* | -15
CN(C)CCNC(=O)c1ccc(Sc2ccc(Br)cc2)c([N+](=O)[O-])c1 | ? | -5% | 35µM* | -14% | -22% | -1
CCOc1cc(/C=C2/SC(=S)N(Cc3ccccc3)C2=O)ccc1O | 50µM* | 13% | 45µM* | ? | 22µM* | 6
